The source of these data is PubChem BioAssay (NCI).

Common to all, as to experiment: NCI-60 one-dose screen, 48 h (100 = growth as untreated, 0 = no growth, -100 = all killed)
Conditions in all cases: 10 µM unless noted

Experiment [1] concerns SK-MEL-2 melanoma.
The test system of experiment [2] is EKVX NSCLC.
For experiment [3], the system named is SN12C renal.
Experiment [4] deals with UO-31 renal.
For experiment [5], the system named is TK-10 renal.
Experiment [6] concerns ACHN renal.
The test system of experiment [7] is CAKI-1 renal.
Experiment [8] relates to A498 renal.
Experiment [9] deals with CCRF-CEM leukemia.
Experiment [10] concerns MOLT-4 leukemia.

The structures appear in SMILES notation. This is part of a sample that, as a whole, favours compounds with a hit. Of some 83,000 tested, about 20% had one in any assay.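 Growth was measured after 48 h exposure to one concentration of compound in 96-well plates. Values under 10 count as active.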 Values without a mark were called inactive. The source made the active and inactive calls.

Take `Cn1cc(-c2cc(N)n3nc(-c4cn(C)c5ncc(Br)cc45)cc3n2)c2cc(Br)cnc21`: the growth in experiment [1] is 39.5%; in experiment [2], 85.1%; in experiment [3] it was 12.4%; in experiment [4], 45.8%; in [5], -10.2% (active); in experiment [6], 1.23% (active). Besides, the growth is 56.6% in experiment [7], 114% in [8], 3.66% (active) in [9] and -54.3% (active) in experiment [10].

`C#CCOc1ccc(/C=N/Nc2nc(-c3cc4cc(Br)ccc4oc3=O)cs2)cc1OC`: the growth in experiment [1] was 105%; in experiment [2], 78.9%; in [3], 72.8%; in [4], 89.7%; in experiment [5], 102%; in experiment [6], 71%. Further, the growth is 67.9% in experiment [7], 50.1% in experiment [8], 100% in experiment [9] and 92.8% in [10].

With `O=c1[nH]n(C(=S)N/N=C/c2ccccc2Cl)c(=O)c2ccccc12`, the growth in experiment [1] is -33% (active); in experiment [2], -35.4% (active); in [3], 7.3% (active); in [4], 15.6%; in experiment [5], 25.8%; in experiment [6] it was 5.27% (active). The growth in experiment [7] is 27.5%; in [8] it was 38.7%; in experiment [9], -11.2% (active); in experiment [10], -1.75% (active).

Take `O=C(N/N=C/c1ccc(-c2ccc(O)cc2)s1)c1[nH]c2ccc(Br)cc2c1-c1ccccc1`: the growth in [1] is -4.17% (active); in [2], 12.3%; in experiment [3] it was 4.89% (active); in experiment [4], 15.2%; in [5], 22.2%; in [6] it was -2.55% (active). Moreover, the growth in [7] is 37.2%; in experiment [8], -8.65% (active); in experiment [9], -8.51% (active); in experiment [10], -13.3% (active).

With `Cc1cccc(-c2nc(Nc3cccc(S(N)(=O)=O)c3)c3ccccc3n2)c1`, the growth in experiment [1] was 66.6%; in [2], 45.5%; in [3] it was 51.7%; in experiment [4], 29.7%; in experiment [5] it was 73.7%; in experiment [6] it was 38.1%. Moreover, the growth is 46.9% in experiment [7], 47.7% in experiment [8], 31.7% in experiment [9] and 27.6% in experiment [10].

Turning to `CCOc1ccc(C(=O)NC(=S)Nc2ccc(S(N)(=O)=O)cc2)cc1`, the growth in experiment [1] was 104% [100 µM]; in [2], 101% [100 µM]; in [3] it was 100% [100 µM]; in experiment [4], 77.9% [100 µM]; in experiment [5], 92.6% [100 µM]; in [6], 101% [100 µM]. The growth in [7] was 87.9% [100 µM]; in [8], 96.6% [100 µM]; in experiment [9] it was 101% [100 µM]; in [10] it was 110% [100 µM].

As for `CC(=O)Nc1cccc(Nc2nc(NCc3ccccc3)c3ccccc3n2)c1`, the growth in [1] is -89.2% (active); in experiment [2], -97.6% (active); in experiment [3], -90.2% (active); in experiment [4] it was -98.5% (active); in experiment [5], -96.7% (active); in experiment [6], -100% (active). Besides, the growth in [7] was -94.8% (active); in experiment [8], -99.3% (active); in experiment [9], -13.8% (active); in experiment [10], -61% (active).

Take `CN(C)CCOc1ccc(C(=O)C2[C@H](c3ccc(Cl)cc3)[C@@H](c3ccccc3)NC23C(=O)Nc2ccccc23)cc1` (stereo not given in full): the growth is 112% in [1]; 77.2% in experiment [2]; 69.1% in [3]; 59% in [4]; 117% in experiment [5]; 88.3% in [6]. The growth in experiment [7] is 58%; in experiment [8], 112%; in experiment [9], 86.3%; in experiment [10], -32.8% (active).

With `C=C1CC[C@@H]2[C@]3(C)COC(c4cn(-c5ccccc5)nc4-c4ccccc4)O[C@@H]3CC[C@@]2(C)[C@@H]1C/C=C1/C(=O)OC[C@H]1O` (stereo not given in full), the growth was -81.1% (active) in [1]; -63.5% (active) in experiment [2]; -67.1% (active) in experiment [3]; -78.1% (active) in experiment [4]; -57.3% (active) in experiment [5]; -95.5% (active) in experiment [6]. In addition, the growth is -39.7% (active) in experiment [7], -13.9% (active) in experiment [8], 31.5% in [9] and -45.7% (active) in experiment [10].

Regarding `CC(=O)Oc1ccccc1C(=O)[Se]C(=NC1CCCCC1)NC1CCCCC1`, the growth in [1] was -74.5% (active); in experiment [2] it was -97.6% (active); in experiment [3], -99.3% (active); in [4] it was -100% (active); in [5] it was -98.8% (active); in experiment [6], -73.8% (active). For the same molecule, the growth in experiment [7] is -97.7% (active); in experiment [8] it was -5.3% (active); in [9], 4.94% (active); in [10], -22.2% (active).

Consider `Cn1cc(-c2nnc(N)nc2-c2c[nH]c3ccc(F)cc23)c2cccnc21`, for which the growth in experiment [1] was 15.7%; in [2] it was 62.4%; in experiment [3] it was 45.9%; in [4] it was 48.4%; in experiment [5], 82.4%; in [6] it was 54.6%. Moreover, the growth was 45.7% in experiment [7], 86.2% in experiment [8], 47.9% in experiment [9] and 28.9% in experiment [10].

On to `Cc1ccc([C@H]2C(C(=O)c3ccc(Cl)cc3)C3(N[C@@H]2c2ccccc2)C(=O)Nc2ccc(Cl)cc23)cc1` (stereo not given in full), for which the growth is 49.9% in experiment [1]; 59.8% in experiment [2]; -1.19% (active) in experiment [3]; 31.2% in experiment [4]; 65.7% in experiment [5]; 38.7% in experiment [6]. Besides, the growth in experiment [7] is 39.1%; in experiment [8], 94%; in experiment [9], 66.3%; in experiment [10] it was 3.24% (active).

With `N#Cc1c(-c2cccc3ccccc23)cc(-c2cccc(OCC(=O)O)c2)[nH]c1=O`, the growth in experiment [1] is 115%; in experiment [2], 93.5%; in [3], 96.8%; in [4] it was 71.3%; in [5], 104%; in [6] it was 100%. In addition, the growth is 74.2% in [7], 99.3% in experiment [8], 96.8% in experiment [9] and 85.7% in [10].
